# PfHsp40 yeast: restores yeast growth despite PfHsp40 toxicity; S. cerevisiae expressing PfHsp40, growth rescue, ATP luminescence; growth rescue, % at 12.5 µM; 340,000 tested, 0.68% active; in the data active = growth rescue above about 28%, passing the limit was not always enough; inconclusive = no clear call, values can overlap the other calls;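 also: yeast W303a lacking pdr1 and pdr3 grown in galactose medium; growth measured after three days at 30 °C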
# PrP 5UTR inh: suppresses PrP 5' UTR mRNA reporter expression; cell-based PrP 5' UTR mRNA reporter, plate reader; inhibition, % (test concentration not listed); 340,000 tested, 0.35% active; AID 488862; in the data active = inhibition above about 52%; also: 0 = median of the neutral control wells
# BioA inh: inhibitors of Mycobacterium tuberculosis BioA enzyme; purified M. tuberculosis BioA enzyme, plate reader; inhibition, % at 9.99 µM; 360,000 tested, 0.096% active; AID 602481; in the data active = inhibition above about 40%; inconclusive = no clear call, values can overlap the other calls
# TcdB inh: inhibitors of Clostridioides difficile toxin B glycohydrolase; P18177; 350,000 tested, 0.24% active; AID 652162; inhibition, % at 9.99 µM; TcdB glycohydrolase enzymatic assay, plate reader; in the data active = inhibition above about 10%
# FadD28 binding: blocks FadD28 binding to the bisubstrate probe. inhibition, % at 12.5 µM. 360,000 tested, 0.22% active. AID 588549. fluorescence polarization; in the data active = inhibition above about 8.5%, passing the limit was not always enough; inconclusive = no clear call, values can overlap the other calls
# Active calls of the source: *; ? = inconclusive; / = no result shown; ! = repeats disagree. Shown are actives, neighbours in structure and some others; about 1.1% of the full set was active somewhere.
SMILES,PfHsp40 yeast,PrP 5UTR inh,BioA inh,TcdB inh,FadD28 binding
COc1cccc(NC(=O)Cn2nnc(-c3ccccc3N)n2)c1,0,-26,2,/,15*
CC(C)C#Cc1ccc2c(c1)O[C@H](CN(C)C(=O)c1cnccn1)[C@H](C)CN([C@H](C)CO)S2(=O)=O,/,/,0,0,/
C[C@H]1CN([C@@H](C)CO)C(=O)c2cccc(NC(=O)Nc3ccc4c(c3)OCO4)c2O[C@@H]1CN(C)C(=O)Nc1ccc(F)cc1,/,/,5,/,/
CCCNC(=O)N1C[C@@H](C)[C@@H](OC)CN(C)C(=O)c2cc(NC(C)=O)ccc2OC[C@@H]1C,/,/,-2,0,/
C/C=C(\C)C(=O)Nc1cccc(C2=NOC3(C2)C[C@@H](C(N)=O)N(C(=O)c2ccccc2C(=O)c2ccccc2)C3)c1 (some centres undefined),51*,-19,0,1,-8
Cc1ccc(S(=O)(=O)Nc2cccc3c2O[C@@H](CN(C)Cc2ccccc2)[C@@H](C)CN([C@H](C)CO)C3=O)cc1,/,/,3,0,/
CC(=O)/C=C(\C)Nc1ccccc1O,43*,-25,1,-1,-2
C=C(C)CN(CC)c1nc(N)c2c(N)nc3c(c2c1C#N)CC(=O)N3C12CC3CC(CC(C3)C1)C2,-1,-2,-1,/,-6
COc1ccc(-c2sc3ccc(OC)cc3c2C#CCCO)cc1,46*,-35,-1,1,-4
O=C1c2ccccc2NC(c2ccc(Br)o2)N1O (centres undefined),-1,-34,-1,0,2
C[C@H]1CN([C@@H](C)CO)C(=O)c2cc(/C=C/c3ccccc3)cnc2O[C@H]1CN(C)C(=O)C1CCC1,/,/,1,1,/
C[C@H]1CN([C@@H](C)CO)C(=O)c2cc(-c3cccc(C#N)c3)cnc2O[C@@H]1CN(C)Cc1ccncc1,/,/,0,-1,/
CCCOC(=O)CC1C(=O)NCCN1Cc1cc(OC)cc(OC)c1 (centres undefined),40*,-4,/,1,-5
Cc1ccc(Cn2ccc(=O)c(Cc3c(Cl)cccc3Cl)c2C)cc1,1,1,6,/,-4
O=C(O)c1cc(O)c2c(c1)[C@@H]([C@H]1c3cc(C(=O)O)cc(O)c3C(=O)c3c(O[C@@H]4O[C@H](CO)[C@@H](O)[C@H](O)[C@H]4O)cccc31)c1cccc(OC3O[C@H](CO)[C@@H](O)[C@H](O)[C@H]3O)c1C2=O (some centres undefined),20,-24,1,-39,14*
COc1ccc(Cl)cc1C(=O)Nn1c(C)nc2ccccc2c1=O,-2,-18,-1,/,-2
O=C(NCCSCc1ccc(Cl)cc1Cl)c1ccc(CN2CCOCC2)cc1,1,-11,1,1,43*
COc1cc(-c2cc[n+](C)cc2)ccc1O,67*,-29,-1,5,-2
O=C(CSc1ccc(-c2nc3ccccc3[nH]2)cn1)Nc1ccc(S(=O)(=O)NC2CC2)cc1,3,-1,-4,1,33*
C[C@@H]1CN([C@@H](C)CO)C(=O)Cc2cc(NC(=O)NC3CCCCC3)ccc2O[C@H]1CN(C)Cc1ccc2c(c1)OCO2,/,/,1,-10,/
COc1cc2c(cc1OC)CN(CC(=O)Nc1ccc(F)cc1)C(C(=O)O)C2 (centres undefined),35*,-14,1,1,-4
Oc1ccc(N=Nc2ccccc2)o1,288*,-28,-2,0,-3
CCOC(=O)c1ccc2ncc(-c3ccccc3)nc2c1,0,-103,/,25*,-1
Cc1ccc(-c2ccc([C@@H]3[C@H](CO)N4CCCCN(S(=O)(=O)c5ccccc5C)C[C@@H]34)cc2)cc1,/,/,-4,0,/
CC(C)(C)P(=O)(NCc1ccccc1)c1ccccc1 (centres undefined),53*,1,0,0,-2
SMILES,PfHsp40 yeast,PrP 5UTR inh,BioA inh,TcdB inh,FadD28 binding
Cc1ccc(-c2ccc([C@H]3[C@@H](CO)N4CCCCN(C(=O)Nc5cccc(F)c5)C[C@H]34)cc2)cc1,/,/,1,0,/
O=C(Nc1ccc(C(=O)O)cc1)/C(=C\c1ccco1)NC(=O)c1ccc(Br)cc1,/,/,0,0,-2
COc1ccccc1/C=C1\SC(=S)N(NS(=O)(=O)c2ccc(C)cc2)C1=O,32*,-2,5,2,-2
O=C(Nc1ccccc1)N[C@H]1CC[C@@H](CCn2cc(-c3ccccc3F)nn2)O[C@@H]1CO,/,/,/,-2,/
C/C(=N\Nc1nc2ccccc2s1)c1ccc(Br)s1,145*,-53,/,0,-4
Cc1ccc(NS(=O)(=O)c2ccc(NC(=O)C(C)Sc3ccc(Cl)cc3)cc2)c(C)c1 (centres undefined),93*,-11,/,1,-2
Cc1cc(C)c(S(=O)(=O)NC2CC3CCC2C3)c(C)c1 (centres undefined),64*,-23,0,1,-1
CN(Cc1cncnc1)C[C@@H]1N[C@H](CO)[C@@H]1c1ccc(-c2ccc(C#N)cc2)cc1,/,/,/,1,/
O=C(Nc1ccc(F)cc1)N[C@@H]1C=C[C@@H](CC(=O)N2CCCCC2)O[C@@H]1CO,/,/,-2,0,/
c1ccc2c(c1)c1c(c3ccccc32)CN2CCCC2C1 (centres undefined),76*,-1,/,2,-5
C[C@H]1CN([C@@H](C)CO)S(=O)(=O)c2ccc(C#CC3(O)CCCC3)cc2O[C@@H]1CN(C)C(=O)c1ccccc1,/,/,3,1,/
CCCCCCCCCCCCCCCC[N+](C)(C)C,?,-31,20,2,24*
CN(C)c1ccc(C=c2c3ccccc3n3c2cc(-c2ccc(Cl)cc2)[n+]3C)cc1,219*,-30,/,3,-11
CN1CCN(CCCN2c3ccccc3Sc3ccc(Cl)cc32)CC1,0,12,4,-1,8.2*
CC1C(c2ccc3c(c2)OCO3)c2cc3c(cc2OC1N1CCOCC1)OCO3 (centres undefined),0,-5,/,11*,-2
O=C(O)c1ccc(COc2ccccc2Cl)cc1,0,-13,0,/,-2
CC1(c2ccc(OC(F)F)cc2)NC(=O)N(CC(=O)Nc2ccc3[nH]c(=O)[nH]c3c2)C1=O (centres undefined),0,-27,1,3,12*
C[C@H](CO)N1C[C@H](C)[C@@H](CN(C)C(=O)Nc2ccc(C(F)(F)F)cc2)Oc2c(NS(=O)(=O)c3cn(C)cn3)cccc2C1=O,-1,-10,-1,13*!,-20
CCCC1COC(Cn2cncn2)(c2ccc(C)cc2)O1 (centres undefined),132*,-19,1,1,-2
Cc1cc(/C=C\c2ccc3cc(N(C)C)ccc3[n+]2C)c(C)n1-c1ccccc1,5,73*,0,/,2
Cc1ccccc1-c1noc(-c2ccc(Cl)cc2)n1,-1,-79,-2,/,0
CCc1cccc2c(/C=N/NC(=O)c3cccc(S(=O)(=O)Nc4ccccc4Cl)c3)c[nH]c12,-1,-27,/,/,34*
CCn1c(CNc2ccc(Cl)cc2)nnc1SCC(=O)NCc1ccccc1,-1,-4,22,/,-2
O=c1c2cc(Br)ccc2nc(-c2ccc([N+](=O)[O-])cc2)n1O,160*,-25,/,-1,-3
COc1ccc(/C=C2\SC(=S)N(NS(=O)(=O)c3ccc(C)cc3)C2=O)c(OC)c1,0,-3,-6,4,1
O=C(Cc1ccc(-c2ccccc2)cc1)N1CCOCC1,0,-28,0,/,-5
Cc1[nH]c2ccccc2c1N=Nc1ccc(F)cc1,12,-14,/,2,-1
O=C(C[C@@H]1CC[C@@H](NC(=O)C2CCOCC2)[C@@H](CO)O1)NCc1ccncc1,/,/,/,1,/
O=C(O)C1Cc2[nH]cnc2C(c2ccc(F)cc2)N1 (centres undefined),61*,-40,/,1,-2
